Assay results as given in PubChem BioAssay (NCI).
About 83,000 compounds went through this panel and 20% of them were active in at least one assay; those are over-represented in the sample as a whole.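 96-well plates, one dose, 48 hours. Percent growth reported; active if below 10.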 A number with no mark means an inactive call. Activity calls are given as the source filed them.

Assays:
Experiment in all cases: NCI-60 one-dose screen, 48 h (100 = growth as untreated, 0 = no growth, -100 = all killed)
Conditions in all cases: 10 µM unless noted
HCT-15 colon = tested on: HCT-15 colon
HT29 colon = tested on: HT29 colon
SNB-75 CNS = tested on: SNB-75 CNS
SNB-19 CNS = tested on: SNB-19 CNS
U251 CNS = tested on: U251 CNS
PC-3 prostate = tested on: PC-3 prostate
SK-MEL-5 melanoma = tested on: SK-MEL-5 melanoma
UACC-62 melanoma = tested on: UACC-62 melanoma
LOX IMVI melanoma = tested on: LOX IMVI melanoma
SK-MEL-28 melanoma = tested on: SK-MEL-28 melanoma

Structure (SMILES)	growth (HCT-15 colon)	growth (HT29 colon)	growth (SNB-75 CNS)	growth (SNB-19 CNS)	growth (U251 CNS)	growth (PC-3 prostate)	growth (SK-MEL-5 melanoma)	growth (UACC-62 melanoma)	growth (LOX IMVI melanoma)	growth (SK-MEL-28 melanoma)
C=CCNc1nc(O)c(/C=C2\C=Nc3ncccc32)s1	24.7%	26.4%	-67.3% (active)	11%	0.764% (active)	12.6%	2.01% (active)	9.75% (active)	0.553% (active)	
CC(=O)OCCOc1cc(Cl)c(Cl)cc1Cl	104%	103%	102%	103%	99.2%	98.3%	99.5%	98.3%	101%	
O=C1c2c(c3c4cc(F)ccc4oc3c3[nH]c4ccccc4c23)C(=O)N1O	33.2%	31.4%	10.3%	26.7%	24.5%	32.3%	-30% (active)	3.37% (active)	-25.3% (active)	
C[C@@H]1N=C(c2ccc(Cl)cc2Cl)Nc2nc3ccccn3c2C1=O	35.1%	7.68% (active)	58.7%	60.8%	41.4%	39.1%	39.6%	40.5%	51.3%	
CCCCCCCCNc1ncnc2c1ncn2Cc1nnc2c3ccccc3c(Cl)nn12	32.8%	44.1%	37.6%	56.2%	44.8%	36.5%	39.3%	29.9%	12.8%	62.9%
NCCNc1ccc([N+](=O)[O-])cc1	108%	101%	96.2%	101%	102%	105%	118%	106%	105%	
O=C1NC(=O)C(=Cc2cc(-c3ccc(Cl)cc3)n(-c3ccccc3)n2)C(=O)N1	89.4%	112%	92.4%	87.3%	96.7%	100%	96.6%	90.5%	104%	
Cc1nc2cccc(NCc3ccc(C(=O)NO)cc3)c2c(=O)n1-c1ccccc1	31.3%	26.4%	42.6%	40.8%	-16.7% (active)	27%	8.27% (active)	-17.7% (active)	26.6%	
CCN1CCN(c2cc(C(=O)Nc3cccc(Nc4ccc5c(OC)cccc5n4)c3)cc(C(F)(F)F)c2)CC1	-15.9% (active)	-60% (active)	35.8%	36%	13.9%	7.66% (active)	-1.86% (active)	13%	-94.1% (active)	
C=CC(=O)Nc1ccc2ncnc(Nc3cccc(NS(=O)(=O)CCC)c3Cl)c2c1	67.9%	7.98% (active)	8.28% (active)	49%	52.5%	68%	52.4%	6.45% (active)	40.7%	
COc1ccc(C(=O)/C=C/c2ccc(C)cc2)cc1S(N)(=O)=O	22.8%	45.7%	82.7%	14.5%	17.1%	50.4%	82.2%	61.2%	28.8%	
C=C1C(=O)O[C@H]2[C@H]1CC/C(CNC(=O)/C=C/c1cc(OC)c(OC)c(OC)c1)=C\CC[C@@]1(C)O[C@@H]21	1.96% (active)	-66.4% (active)	46.9%	46.9%	25.9%	37.1%	20.6%	-36.3% (active)		
Cn1cc(-c2ccc3c(Nc4cccc(NC(=O)Nc5cccc(F)c5)c4)ncnc3c2)cn1	37.8%	32.8%	43.8%	65%	28.4%	33.6%	41.4%	32.4%	41.9%	
N#CC1=C(N)Oc2c(ccc3ccccc23)C1c1cc2ccccc2n2nnnc12 (configuration not stated)	11.8%	8.73% (active)	8.82% (active)	26.2%	18.7%	10.1%	7.97% (active)	25.4%	24.5%	39.3%
Cc1ccc(NC(=O)c2ccc(Nc3ncnc4c3cnn4-c3cccc(F)c3)cc2)cc1	100%	98.8%	93.5%	94.2%	102%	100%	99.8%	90.7%	92.8%	106%
CC1=NN(c2cccc(Cl)c2)C(=O)/C1=C\C=C\c1ccccc1	5% (active)	-29.5% (active)	50.9%	37.5%	-57.4% (active)	45.5%	5.05% (active)	28.2%	-87.9% (active)	-69.7% (active)
COc1ccc(C(c2cc(OC)c(OC)c(OC)c2)n2cncn2)cc1O (configuration not stated)	14%	5.3% (active)	48.6%	33.3%	15.3%	21.2%	14.6%	32%	43.5%	57%
CN(C)c1ccc(/C=N/NC(=O)CSc2nc3sc4c(c3c(=O)n2-c2ccccc2)CCCCC4)cc1	43.8%	45.8%	-2.33% (active)	48.8%	5.23% (active)	-23.4% (active)	46.2%	8.03% (active)	37.1%	47.4%
O=C1/C(=C/c2cccc([N+](=O)[O-])c2)COc2ccc(O)c(O)c21	-3.34% (active)	-12% (active)	7.32% (active)	-47.3% (active)	-89% (active)	-38.9% (active)	16.7%	-83.3% (active)	-93.6% (active)	-48.3% (active)
O=C1c2c(c3c4cccnc4[nH]c3c3ccc4ccccc4c23)C(=O)N1O	69%	27.9%	101%	29.7%	15.2%	43.1%	23.2%	24.4%	-31.5% (active)	46.1%
C#CCOC(=O)C(N)CSSCC(N)C(=O)O (configuration not stated)	108%	102%	76.1%	103%	105%	91.6%	105%	98%	98.7%	96.4%
CC(=O)c1ccc(Nc2nccc(-c3ccc(Cl)cc3)n2)cc1	82.3%	86.2%	105%	98%	78.4%	89.6%	102%	86.5%	90.7%	113%
COc1cc(C(=O)/C=C/c2c(-c3cccs3)nc3sc(C)cn23)cc(OC)c1OC	10.4%	3.69% (active)	-15.6% (active)	15.5%	5.96% (active)	8.02% (active)	-56.5% (active)	-38.7% (active)	9.35% (active)	21.7%
O=C(OCC(O)C(=O)NC12CC3CC(CC(C3)C1)C2)c1cccc(Br)c1 (configuration not stated)	95.2%	93.5%	98.5%	98.2%	97.5%	90.1%	103%	92.9%	95.2%	103%
Cc1oc2ccc(O)c(CN3CCCCCC3)c2c1C(=O)Nc1ccc(C(F)(F)F)cc1	45.1%	80.5%	50.6%	69.9%	55.1%	45.7%	70%	67.3%	39.2%	76.9%
C#C[C@]1(O)CC[C@H]2[C@@H]3CC=C4c5sc(-c6ccccc6)nc5CC[C@]4(C)[C@H]3CC[C@@]21C	52.3%	74.2%	63.6%	88%	69.8%	65.7%	97.4%	91.6%	74.9%	61.2%
